Experimental data published in PubChem BioAssay (Tox21).
Results filed as inconclusive are left out. The source made the active and inactive calls. Calls come from the whole dose curve; as a rule, active = well fitted curve in the direction sought with a large enough effect in the repeat runs; inconclusive = weak or mixed curves; inactive = no such curve, though single readings can be large; an effect the other way counts as inactive or inconclusive.

Key:
[1] = Caspase-3/7 induction in CHO-K1 cells by small molecules, qHTS cell viability counter screen (AID 1346979); note: nearly all actives have a fitted effect of over 35% in size; note: potency is the fitted concentration of half-maximal effect
Outline: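 Seeding: 1,500 CHO-K1 cells/well. Rest: 5hr, 37C. Treatment: compounds in DMSO, 16hr. Read: CellTiter-Fluor, 1hr, fluorescence.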

[2] = Caspase-3/7 induction in CHO-K1 cells by small molecules, qHTS assay (AID 1346980); note: nearly all actives have a fitted effect of over 15% in size
Outline: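 Wild-type CHO-K1 cells exposed to compounds for 17hr at 37 C, 5% CO2. Caspase-3/7 activity then measured by Caspase-Glo 3/7 luminescence after 30min at room temperature.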

[3] = molecular target: Nuclear receptor subfamily 1 group I member 2 (Homo sapiens) (UniProt O75469); assay: Human pregnane X receptor (PXR) small molecule agonists, qHTS assay (AID 1346982); note: nearly all actives have a fitted effect of over 35% in size; note: potency is the fitted concentration of half-maximal effect
Outline: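 PXR-Luc HepG2 cells (CYP3A4 promoter-driven luciferase) were seeded in medium with 5% charcoal-stripped FBS, left 5 hr at 37 C, then exposed to compounds in DMSO for 24 hr. Luminescence was read after ONE-Glo addition.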

[4] = molecular target: Nuclear receptor subfamily 1 group I member 2 (Homo sapiens) (UniProt O75469); assay: CYP3A4 induction through human pregnane X receptor (PXR) by small molecules, qHTS assay (AID 1346984); note: nearly all actives have a fitted effect of over 40% in size
Outline: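 DPX-2 cells (HepG2 co-transfected with PXR and CYP3A4 promoter-luciferase) treated with compounds 24 h at 37C; luciferin-IPA CYP3A4 substrate 3uM final added for 3 h, then One-Glo; luminescence read. qHTS format.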

[5] = molecular target: Cytochrome P450 2D6 (Homo sapiens) (UniProt P10635); assay: Cytochrome P450 Family 2 Subfamily D Member 6 (CYP2D6) small molecule antagonists: luciferase reporter qHTS assay (AID 1671196); note: nearly all actives have a fitted effect of over 50% in size; note: potency is the fitted concentration of half-maximal effect
Outline: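 CYP2D6 enzyme–substrate mix was held with compound for 10 min at room temperature, then NADPH regeneration solution was added and the reaction ran 1 h at room temperature. Luciferin product was detected by luminescence after 20 min with detection reagent.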

[6] = molecular target: Cytochrome P450 2C19 (Homo sapiens) (UniProt P33261); assay: Cytochrome P450 Family 2 Subfamily C Member 19 (CYP2C19) small molecule antagonists: luciferase reporter qHTS assay (AID 1671197); note: nearly all actives have a fitted effect of over 65% in size; note: potency is the fitted concentration of half-maximal effect
Outline: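 Compounds were tested on CYP2C19 activity via proluciferin conversion to luciferin. The 37C, 1 h reaction followed NADPH addition; detection reagent stopped it.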

[7] = molecular target: Nuclear receptor subfamily 1 group I member 2 (Rattus norvegicus) (UniProt Q9R1A7); assay: Rat pregnane X receptor (rPXR) activation by small molecules, qHTS assay (AID 1346983); conditions: rPXR luciferase reporter cells, One-Glo luminescence, 24 h; max activation: stronger effect = higher value; note: nearly all actives have a fitted effect of over 20% in size
Outline: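 Cell-based rPXR activation assay: rPXR cells, 2,000 per well, rested 5hr at 37 C, then exposed to compounds in DMSO for 24 hr at 37 C. Luciferase activity read by One-Glo luminescence after 30 min at room temperature.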

[8] = molecular target: Nuclear receptor subfamily 1 group I member 2 (Homo sapiens) (UniProt O75469); assay: Human pregnane X receptor (PXR) activation by small molecules, qHTS assay (AID 1346985); note: nearly all actives have a fitted effect of over 40% in size
Outline: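 DPX-2 cells (HepG2 co-transfected with a PXR response element and a CYP3A4-promoter luciferase construct) were seeded at 2,000 per well, rested 5 hr at 37C, then exposed to DMSO-dissolved compounds for 24 hr. Activation was read as luciferase luminescence.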

[9] = Caspase-3/7 induction in HepG2 cells by small molecules, qHTS cell viability counter screen (AID 1346981); note: series mostly up to about 92 µM; nearly all actives have a fitted effect of over 30% in size
Outline: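 Wild-type HepG2 cells (2,000/well) were allowed to settle for 5 hr at 37 C, 5% CO2, then dosed with compounds in DMSO by pin transfer. After 16 hr at 37 C, CellTiter-Fluor was added and fluorescence read 1 hr later.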
% is set by controls: 0 for no effect and ±100 for the full control effect.

Chain of Nuclear receptor subfamily 1 group I member 2 (Homo sapiens) (O75469 whole entry, looked up): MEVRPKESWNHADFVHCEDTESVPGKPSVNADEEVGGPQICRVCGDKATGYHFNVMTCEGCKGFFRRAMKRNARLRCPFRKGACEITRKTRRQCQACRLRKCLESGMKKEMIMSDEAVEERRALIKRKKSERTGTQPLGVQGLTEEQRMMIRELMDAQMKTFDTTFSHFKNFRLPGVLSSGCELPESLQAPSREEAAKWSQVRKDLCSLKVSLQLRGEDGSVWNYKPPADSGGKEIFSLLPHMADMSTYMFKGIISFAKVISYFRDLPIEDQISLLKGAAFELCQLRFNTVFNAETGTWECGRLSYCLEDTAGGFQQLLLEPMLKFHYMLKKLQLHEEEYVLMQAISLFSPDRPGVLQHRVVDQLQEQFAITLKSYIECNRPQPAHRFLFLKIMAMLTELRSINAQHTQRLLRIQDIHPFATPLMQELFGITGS
Chain of Nuclear receptor subfamily 1 group I member 2 (Rattus norvegicus) (Q9R1A7 whole entry, looked up): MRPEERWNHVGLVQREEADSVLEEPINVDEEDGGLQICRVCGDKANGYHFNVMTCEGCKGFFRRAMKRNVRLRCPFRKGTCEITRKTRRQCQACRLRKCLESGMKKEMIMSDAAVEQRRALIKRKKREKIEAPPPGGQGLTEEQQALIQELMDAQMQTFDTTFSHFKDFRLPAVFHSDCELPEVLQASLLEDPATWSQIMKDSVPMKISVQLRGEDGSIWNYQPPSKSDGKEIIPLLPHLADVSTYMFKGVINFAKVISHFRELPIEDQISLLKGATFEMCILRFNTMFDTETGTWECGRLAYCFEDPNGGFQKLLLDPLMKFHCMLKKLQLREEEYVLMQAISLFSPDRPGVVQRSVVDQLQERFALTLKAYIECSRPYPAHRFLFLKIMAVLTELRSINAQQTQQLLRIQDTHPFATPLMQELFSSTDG
Chain of Cytochrome P450 2C19 (Homo sapiens) (P33261 whole entry, looked up): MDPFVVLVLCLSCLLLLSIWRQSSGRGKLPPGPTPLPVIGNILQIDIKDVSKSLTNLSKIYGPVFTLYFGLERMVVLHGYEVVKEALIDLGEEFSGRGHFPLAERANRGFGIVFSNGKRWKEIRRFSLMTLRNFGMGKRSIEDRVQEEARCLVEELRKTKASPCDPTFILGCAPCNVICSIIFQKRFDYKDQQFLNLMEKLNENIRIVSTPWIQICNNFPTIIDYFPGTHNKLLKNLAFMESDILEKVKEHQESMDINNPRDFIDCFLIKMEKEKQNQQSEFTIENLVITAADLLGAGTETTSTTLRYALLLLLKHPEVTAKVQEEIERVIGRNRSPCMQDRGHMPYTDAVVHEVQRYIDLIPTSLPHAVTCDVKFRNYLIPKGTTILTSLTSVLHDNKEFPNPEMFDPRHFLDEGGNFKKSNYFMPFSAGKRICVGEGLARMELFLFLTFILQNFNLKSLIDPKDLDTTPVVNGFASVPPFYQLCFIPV
Chain of Cytochrome P450 2D6 (Homo sapiens) (P10635 whole entry, looked up): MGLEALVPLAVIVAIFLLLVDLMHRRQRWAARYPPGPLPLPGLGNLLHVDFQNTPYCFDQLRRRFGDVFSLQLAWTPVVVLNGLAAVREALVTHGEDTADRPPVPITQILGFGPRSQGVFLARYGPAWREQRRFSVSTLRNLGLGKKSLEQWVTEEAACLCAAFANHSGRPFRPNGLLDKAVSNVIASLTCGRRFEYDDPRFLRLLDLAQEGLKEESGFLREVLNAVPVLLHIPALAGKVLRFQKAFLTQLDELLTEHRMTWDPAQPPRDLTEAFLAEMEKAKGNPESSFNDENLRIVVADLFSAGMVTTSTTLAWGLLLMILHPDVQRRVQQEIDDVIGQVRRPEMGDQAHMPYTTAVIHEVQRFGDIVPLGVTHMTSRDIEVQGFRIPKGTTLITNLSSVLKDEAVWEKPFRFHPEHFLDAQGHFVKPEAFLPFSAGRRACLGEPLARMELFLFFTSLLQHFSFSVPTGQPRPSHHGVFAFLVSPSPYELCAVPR

CC(=O)O[C@@]12CO[C@@H]1C[C@H](O)[C@@]1(C)C(=O)[C@H](O)C3=C(C)[C@@H](OC(=O)[C@H](O)[C@@H](NC(=O)OC(C)(C)C)c4ccccc4)C[C@@](O)([C@@H](OC(=O)c4ccccc4)[C@H]21)C3(C)C
active: Potency [1] 11.9 µM | Potency [5] 38.9 µM
inactive: outcome [2] | Potency [3] | Potency [4] | Potency [6]

CC(=O)NC(=O)c1ccccc1O
inactive: Potency [1] | outcome [2] | Potency [3] | max activation [7] -2.9% | Potency [4] | Potency [8] | Potency [5] | Potency [6]

CC(=O)N[C@H]1[C@H]([C@H](O)[C@H](O)CO)OC(C(=O)O)=C[C@@H]1N=C(N)N
inactive: Potency [1] | outcome [2] | Potency [3] | max activation [7] -1.75% | Potency [8] | Potency [5] | Potency [6]

N[C@H](C(=O)O)[C@@H](O)c1ccc(O)c(O)c1
inactive: Potency [1] | outcome [2] | Potency [3] | max activation [7] -4.66% | Potency [4] | Potency [8] | Potency [5] | Potency [6]

CC(C)CC(C)(N)C#N (stereo unspecified)
inactive: Potency [1] | outcome [2] | Potency [9] | Potency [3] | Potency [5] | Potency [6]

CCCCCCCCCCCCCCCCCCO
inactive: Potency [1] | outcome [2] | Potency [9] | max activation [7] -0.712% | Potency [4] | Potency [8] | Potency [5] | Potency [6]

Cc1ncc([C@@H](CCCCCCc2ccc3c(n2)NCCC3)CC(=O)O)cn1
active: Potency [1] 38.6 µM
inactive: outcome [2] | Potency [3] | Potency [5] | Potency [6]

CC[N+](CC)(CC)CCOc1cccc(OCC[N+](CC)(CC)CC)c1OCC[N+](CC)(CC)CC
inactive: Potency [1] | outcome [2] | Potency [9] | Potency [3] | max activation [7] -1.52% | Potency [4] | Potency [8] | Potency [5] | Potency [6]

C=C(C)C(=O)OCC(O)CO (stereo unspecified)
inactive: Potency [1] | outcome [2] | Potency [9] | Potency [5] | Potency [6]

O=S(=O)(O)c1cccc2c(S(=O)(=O)O)cccc12
inactive: Potency [1] | outcome [2] | Potency [9] | Potency [3] | Potency [5]

C=CC(=O)OCCCl
active: Potency [6] 81.5 µM
inactive: Potency [1] | outcome [2] | Potency [9]

Nc1ccn([C@@H]2O[C@H](CO)[C@@H](O)C2(F)F)c(=O)n1
inactive: outcome [2] | Potency [9] | max activation [7] -12% | Potency [4] | Potency [8] | Potency [5] | Potency [6]

CCOc1ccccc1OCC
inactive: Potency [1] | outcome [2] | Potency [9] | Potency [3]
active: Potency [6] 71 µM

COc1ccc2cc1Oc1cc3c(cc1OC)CC[N+](C)(C)[C@H]3Cc1ccc(cc1)Oc1c(OC)c(OC)cc3c1[C@@H](C2)[N+](C)(C)CC3
inactive: Potency [1] | outcome [2] | Potency [3] | max activation [7] 0.186% | Potency [4] | Potency [8] | Potency [5] | Potency [6]

[K+]
inactive: Potency [1] | outcome [2] | Potency [9] | Potency [5] | Potency [6]
active: Potency [3] 27.3 µM

CC(=O)N1C[C@H](O)C[C@H]1C(=O)O
inactive: Potency [1] | outcome [2] | Potency [9] | Potency [3] | max activation [7] -1.61% | Potency [4] | Potency [8] | Potency [5] | Potency [6]

CC/C=C\CCOC(C)OCC (stereo unspecified)
inactive: Potency [1] | outcome [2] | Potency [3] | Potency [5] | Potency [6]

NC(=O)Cc1cccc2ccccc12
inactive: Potency [1] | outcome [2] | Potency [9] | Potency [3] | Potency [5] | Potency [6]

CC(=O)c1ccc2ccccc2c1
active: Potency [6] 28.3 µM
inactive: Potency [1] | outcome [2] | Potency [3]

CC(C)[C@H]1CC[C@@H](C)CC1=O
inactive: Potency [1] | outcome [2] | Potency [9] | Potency [3] | Potency [5] | Potency [6]

CCC(C)(CN(C)C)OC(=O)c1ccccc1 (stereo unspecified)
inactive: Potency [1] | outcome [2] | Potency [9] | max activation [7] -1.69%

CC(C)C1CCC(O)CC1 (stereo unspecified)
inactive: Potency [1] | outcome [2] | Potency [9] | Potency [3] | Potency [5] | Potency [6]

O=[N+]([O-])c1cncn1CCN1CCOCC1
inactive: Potency [1] | outcome [2] | Potency [9] | Potency [3] | Potency [5] | Potency [6]

CCN(Cc1ccccc1)c1ccccc1
inactive: Potency [1] | outcome [2] | Potency [9]
active: Potency [6] 1.76 µM

O=C(O)c1cn(C2CC2)c2cc(N3CCNCC3)c(F)cc2c1=O
inactive: Potency [1] | outcome [2] | max activation [7] -1.42%

CCCCCCC#CC(=O)OC
inactive: Potency [1] | outcome [2] | Potency [9] | Potency [3] | Potency [5] | Potency [6]

C[N+](C)(CCOc1ccccc1)Cc1cccs1
active: Potency [5] 0.195 µM
inactive: Potency [1] | outcome [2] | Potency [9] | Potency [6]
